Results reported in PubChem BioAssay (NCATS).
Inconclusive results are not listed. Activity calls are given as the source filed them. Calls come from the whole dose curve; as a rule, active = well fitted curve in the direction sought with a large enough effect; inconclusive = small, poorly fitted or top-dose-only effect, or another doubt; inactive = no such curve, though single readings can be large; an effect the other way counts as inactive or inconclusive.

Key:
[1] = NS1 protein of Zika virus - qHTS assay to identify small molecule inhibitors in human HEK 293 cells (AID 1347053); note: series mostly up to about 46 µM; nearly all actives have a fitted effect of over 55% in size
Procedure, shortened: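 HEK 293 cells pretreated with compound for 1 h, then infected with ZIKV MR766 (MOI 0.5) for 24 h at 37 C. NS1 detected by TR-FRET with two anti-NS1 antibodies; normalized to uninfected (0%) and infected (100%) wells.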

[2] = qHTS of pediatric cancer cell lines to identify multiple opportunities for drug repurposing: Primary screen for TC32 cells (AID 1347089); note: nearly all actives have a fitted effect of over 60% in size
Procedure, shortened: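 In the primary qHTS, MIPE compounds were tested at 11 concentrations (0.78 nM to 46 µM) and NPC compounds at 8 (0.59 nM to 46 µM) on TC32 cells for 48 h. CellTiter-Glo luminescence gave viability.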

[3] = qHTS of pediatric cancer cell lines to identify multiple opportunities for drug repurposing: Primary screen for DAOY cells (AID 1347090); note: series mostly up to about 46 µM; nearly all actives have a fitted effect of over 55% in size
Procedure, shortened: (§1)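 Eight- or eleven-point concentration series, 48 h treatment at 37 degrees C in growth media; readout CellTiter-Glo luminescence. Potency and efficacy were taken from the concentration-response curves.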

[4] = qHTS of pediatric cancer cell lines to identify multiple opportunities for drug repurposing: Primary screen for SJ-GBM2 cells (AID 1347091)
Procedure, shortened: as §1

[5] = qHTS of pediatric cancer cell lines to identify multiple opportunities for drug repurposing: Primary screen for A673 cells (AID 1347092); note: nearly all actives have a fitted effect of over 45% in size
Procedure, shortened: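 48 h compound exposure, A673, 500-1,000 cells/well, 37 degrees C/5% CO2. MIPE: 11-point, 0.78 nM-46 µM; NPC: 8-point, 0.59 nM-46 µM (final). Readout CellTiter-Glo luminescence after 15 min RT.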

[6] = qHTS of pediatric cancer cell lines to identify multiple opportunities for drug repurposing: Primary screen for SK-N-MC cells (AID 1347093); note: series mostly up to about 46 µM
Procedure, shortened: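 Metabolically active cells were quantified by ATP-dependent luminescence (CellTiter-Glo, 15 min at room temperature) following 48 h treatment. Cells had been plated at 500-1,000 per well and settled for 5 h beforehand.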

[7] = qHTS of pediatric cancer cell lines to identify multiple opportunities for drug repurposing: Primary screen for BT-37 cells (AID 1347094); note: series mostly up to about 57 µM
Procedure, shortened: (§2)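 Quantitative HTS format: each compound titrated (MIPE 11 points from 0.78 nM, NPC 8 points from 0.59 nM) onto cells plated 5 hours earlier. After 48 h at 37 degrees C, CellTiter-Glo luminescence was recorded.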

[8] = qHTS of pediatric cancer cell lines to identify multiple opportunities for drug repurposing: Primary screen for U-2 OS cells (AID 1347096); note: nearly all actives have a fitted effect of over 50% in size
Procedure, shortened: (§3)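 Cells (500-1,000/well) in growth media were settled 5 h at 37 degrees C, then given compounds for 48 h. Viability was read as CellTiter-Glo luminescence. Primary runs used MIPE at 11 points (0.78 nM-46 µM) and NPC at 8 points (0.59 nM-46 µM); follow-ups used 11 points.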

[9] = qHTS of pediatric cancer cell lines to identify multiple opportunities for drug repurposing: Primary screen for SK-N-SH cells (AID 1347098);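 note: DMSO served as neutral control and bortezomib at 2.3 µM as positive control; nearly all actives have a fitted effect of over 65% in size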
Procedure, shortened: (§4)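 Cells (500-1,000/well) rested 5 h, then received compounds for 48 h; metabolically active cells were measured by CellTiter-Glo luminescence. Final concentrations spanned up to 46 µM (MIPE, 11-point) or 0.59 nM-46 µM (NPC, 8-point) in primary screens, 11-point in follow-ups.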

[10] = qHTS of pediatric cancer cell lines to identify multiple opportunities for drug repurposing: Primary screen for NB1643 cells (AID 1347099); note: nearly all actives have a fitted effect of over 50% in size
Procedure, shortened: as §2

[11] = qHTS of pediatric cancer cell lines to identify multiple opportunities for drug repurposing: Primary screen for LAN-5 cells (AID 1347100)
Procedure, shortened: as §3

[12] = qHTS of pediatric cancer cell lines to identify multiple opportunities for drug repurposing: Primary screen for BT-12 cells (AID 1347101); note: nearly all actives have a fitted effect of over 25% in size
Procedure, shortened: as §4

[13] = qHTS of pediatric cancer cell lines to identify multiple opportunities for drug repurposing: Primary screen for Rh18 cells (AID 1347102); note: nearly all actives have a fitted effect of over 65% in size
Procedure, shortened: as §3

[14] = qHTS of pediatric cancer cell lines to identify multiple opportunities for drug repurposing: Primary screen for OHS-50 cells (AID 1347103); note: nearly all actives have a fitted effect of over 40% in size
Procedure, shortened: as §4

[15] = qHTS of pediatric cancer cell lines to identify multiple opportunities for drug repurposing: Primary screen for RD cells (AID 1347104); note: nearly all actives have a fitted effect of over 55% in size
Procedure, shortened: as §2

[16] = qHTS of pediatric cancer cell lines to identify multiple opportunities for drug repurposing: Primary screen for Saos-2 cells (AID 1347097); note: nearly all actives have a fitted effect of over 40% in size
Procedure, shortened: as §2

[17] = qHTS of pediatric cancer cell lines to identify multiple opportunities for drug repurposing: Primary screen for NB-EBc1 cells (AID 1347095)
Procedure, shortened: as §2

Measured: Potency

CC1(C)O[C@@H]2C[C@H]3[C@@H]4C[C@H](F)C5=CC(=O)C=C[C@]5(C)[C@H]4[C@@H](O)C[C@]3(C)[C@]2(C(=O)CO)O1
not listed: [16] | [17]
inactive: all other assays above

Cc1c(C(N)=O)cc([N+](=O)[O-])cc1[N+](=O)[O-]
not listed: [6] | [15] | [17]
inactive: all other assays above

Cc1cc(N)c2cc(NC(=O)Nc3ccc4nc(C)cc(N)c4c3)ccc2n1
not listed: [5] | [9] | [10] | [15]
inactive: all other assays above

CCCC(=O)Nc1ccc(OCC(O)CNC(C)C)c(C(C)=O)c1 (stereo unspecified)
not listed: [11] | [16] | [17]
inactive: all other assays above

O=S1(=O)c2cccc3cccc(c23)N1CCCN1CCN(c2ccc(F)cc2)CC1
not listed: [6] | [9] | [11] | [14]
inactive: all other assays above

CC(C)(Oc1ccc(Cl)cc1)C(=O)O
not listed: [6] | [14]
inactive: all other assays above

Cc1ccc(C(=O)C(C)CN2CCCCC2)cc1 (stereo unspecified)
not listed: [6] | [11]
inactive: all other assays above

CC(C)COC(=O)c1ccc(N)cc1
not listed: [6] | [9] | [11]
inactive: all other assays above

COC(=O)[C@@H]1CC2=CC(=O)CC[C@]2(C)[C@@]23O[C@@H]2C[C@@]2(C)[C@@H](CC[C@@]24CCC(=O)O4)[C@H]13
not listed: [6] | [11] | [15]
inactive: all other assays above

CC(=O)Oc1ccc(C(c2ccc(OC(C)=O)cc2)c2ccccn2)cc1
not listed: [6] | [8] | [14]
inactive: all other assays above

CC[C@@H](CO)NCCN[C@@H](CC)CO
not listed: [6] | [14]
inactive: all other assays above

CN1C(CCl)Nc2cc(Cl)c(S(N)(=O)=O)cc2S1(=O)=O (stereo unspecified)
not listed: [5] | [10] | [11]
inactive: all other assays above

CC(Cc1cccc(C(F)(F)F)c1)NCCOC(=O)c1ccccc1 (stereo unspecified)
not listed: [6] | [7] | [14] | [15] | [16] | [17]
inactive: all other assays above

O=C1OC2(c3ccc(O)cc3Oc3cc(O)ccc32)c2ccccc21
not listed: [6] | [10]
inactive: all other assays above
